40 compounds from PubChem BioAssay (NCI) can be followed below.

Compounds without any hit were thinned out: in the full panel of roughly 83,000, 20% have a hit.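 Values shown are percent growth following 48 h exposure of cells in 96-well plates to a single concentration of compound; below 10 was considered active.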 Values without a mark were called inactive. Activity calls are given as the source filed them.

This assay deals with RPMI-8226 leukemia. Put plainly: NCI-60 one-dose screen, 48 h (100 = growth as untreated, 0 = no growth, -100 = all killed). Conditions: 10 µM unless noted. As to the method:
Growth inhibition of the RPMI-8226 human tumor cell line is measured as a screen for anti-cancer activity. Cells are grown in 96 well plates and exposed to the test compound for 48 hours. Compounds are tested at a single concentration, which is 10^-5 M for most compounds. The reported endpoint is percent growth (GI% or GIPRCNT), where numbers from 0 - 100% represent growth inhibition, and numbers from -100% - 0 represent cell death. For example, a value of 40 represents 60% growth inhibition. A value of 0 means no net growth occurred over the course of the experiment. A value of -40 indicates 40% of cells at the beginning of the experiment died by the end of the experiment. A value of -100 means all cells are dead at the end of the experiment.
NCI-60 Human Tumor Cell Lines Screen was performed using the standard one-dose NCI protocol, which is described in more detail at https://dtp.cancer.gov/discovery_development/nci-60/default.htm.
Compounds with GIPRCNT values below 10 were considered active. Activity score was based on GIPRCNT using the following formula: […]
Score is 0 for GIPRCNT values of 100 or above, 50 for GIPRCNT values of 0, and 100 for GIPRCNT values of -100.
In the case of `COC1C[C@H](O[C@@H]2C[C@H](O[C@@H]3C[C@H](O[C@@H]4C(=O)c5c(cc6cc(O[C@H]7C[C@@H](O[C@H]8C[C@@H](O)[C@H](O)C(C)O8)[C@H](O)C(C)O7)c(C)c(O)c6c5O)C[C@H]4C(OC)C(=O)[C@@H](O)[C@@H](C)O)OC(C)[C@H]3O)OC(C)[C@@H]2O)OC(C)[C@@H]1O` (stereo not given in full), the growth is -1.8% (active).
Next, `Cn1c(=O)c2[nH]c(N/N=C/c3ccccc3Br)nc2n(C)c1=O`: 105%; `C#CCOc1cccc(Nc2ncnc3c(NC(=O)C=C)cccc23)c1`: -10% (active).
As to `COc1ccc(/C=N/NC(=O)CCN2c3ccccc3Sc3ccccc32)cc1`, the growth was 94%.
With `Clc1ccc2c(c1)N(c1ncnc3ccc(-c4cnc5[nH]ncc5c4)cc13)CC2`, the growth is 16.9%.
On to `COC(=O)c1cc(-c2ccc(OC)cc2)[nH]c1N/N=C/c1c(Cl)cccc1Cl`, for which the growth is 10.9%.
For the compound `OCCCC1CCN(C(Cc2ccccc2)c2ccccc2)CC1` (stereo not given), the growth was 98.3%.
Under `CCCCNc1ccc(C#N)c(OCCN(CC)CC)c1` stands 93.3%; under `O=C1/C(=C/c2ccc(F)cc2)COc2ccc(O)c(O)c21`, -2.78% (active); under `CC(C)NC1CCC(Nc2ccnc3cc(Cl)ccc23)CC1` (stereo not given), 76%.
Next, `Cc1ccc(Cl)cc1Nc1nc(C(F)(F)F)ccc1C(=O)N/N=C/c1cccnc1`: 21%; `COC(C(=O)[C@@H](O)[C@@H](C)O)[C@@H]1Cc2cc3cc(O[C@H]4C[C@@H](O[C@H]5C[C@@H](O)[C@H](O)C(C)O5)[C@H](O)C(C)O4)c(C)c(O)c3c(O)c2C(=O)[C@H]1O[C@H]1C[C@@H](O[C@H]2C[C@@H](O[C@H]3C[C@@H](O)[C@H](OC)C(C)O3)[C@@H](O)C(C)O2)[C@H](O)C(C)O1` (stereo not given in full): 0.837% (active); `Cc1noc(C)c1C(=O)OCc1coc2ccccc2c1=O`: 30.1%.
Under `O=C1Nc2ccccc2/C1=C\c1nc(-c2ccccc2F)n2ccccc12` stands 44.6%.
With `O=C1/C(=C\c2cn(-c3ccccc3)nc2-c2ccc(-c3cccs3)cc2)CCc2ccccc21`, the growth was 52.2%.
Next, `O=[N+]([O-])c1ccc(S(=O)(=O)N2CCN(C3=NS(=O)(=O)c4ccccc4N3c3ccccc3)CC2)cc1`: 58.7%.
Under `CCN(CC)CCSc1nc(-c2ccccc2)c(C#N)c(=O)[nH]1` stands 119%; under `S=C(Nc1ccc(-c2nc(N3CCOCC3)c3cccn3n2)cc1)Nc1cccnc1`, 19%.
Next, `O=C(Cn1c2c(c3ccccc31)CCCC2)Nc1ccc(-c2nc3ccccc3s2)cc1`: 116%; `N#CC1=C(N)Oc2c(sc3c(Br)cccc23)C1c1ccc(F)cc1` (stereo not given): 16.7%.
Turning to `COc1ccc(C(=O)Nc2ncc(Cc3ccc(F)cc3)s2)cc1`, the growth is 15.9%.
For `COc1cc(C(=O)n2nc(N3CCN(C)CC3)c3cc(N)ccc32)cc(OC)c1OC`, the growth was 33.3%.
For the compound `COc1ccc(-c2nnc3n(C)c(=O)c4ccccc4n23)cc1N`, the growth is 20%.
For the compound `COc1ccc(-c2nc(/C=C3\SC(=NCc4ccccc4)NC3=O)c3ccccn23)cc1`, the growth is -3.83% (active).
Consider `O=C(c1ccc(-c2ccccc2)cc1)c1ccc([N+](=O)[O-])cc1`, for which the growth was 66.1%.
For the compound `COc1cccc(CNc2ncnc3c2ncn3C2OC(CO)C(O)C2O)c1O` (stereo not given), the growth is -28.5% (active).
In the case of `CC(C)n1cnc2c(=S)nc[nH]c21`, the growth is 72.9%.
For `CNC(=O)c1cc(Oc2ccc3c(c2)sc2nc(-c4cc(OC)c(OC)c(OC)c4)cn23)ccn1`, the growth is 21%.
As for `COCCn1cc(-c2nc(-c3cc4cccnc4n3CCOC)cs2)c2cc(OC)ccc21`, the growth is 60.3%.
For the compound `CN(C)c1ccc(/C=C/C(=O)c2ccc(-n3cc(CN4CCN(c5cc6c(cc5F)c(=O)c(C(=O)O)cn6C5CC5)CC4)nn3)cc2)cc1`, the growth was -24.6% (active).
`O=C(NCCCN1CCOCC1)c1cccc(N2C(=O)/C(=C/c3ccc(F)cc3)SC2=S)c1`: the growth is 102%.
`C1=CN2CC(c3ccccc3)=NNC2c2ccccc21` (stereo not given): the growth was 69.8%.
Consider `Cn1ccc2c3c(ccc21)CC3=O`, for which the growth is 106%.
Turning to `O=C1c2ccc3c4ccc5c6c(ccc(c7ccc(c2c37)C(=O)N1CCC[P+](c1ccccc1)(c1ccccc1)c1ccccc1)c64)C(=O)N(CCC[P+](c1ccccc1)(c1ccccc1)c1ccccc1)C5=O`, the growth was 21.3%.
As for `COC(=O)c1n[nH]c2ccc3nc(-c4cn[nH]c4C(F)(F)F)c4c(c3c12)CCCC4`, the growth is 57.5%.
As for `CCOC(=O)c1c(NC(=O)c2ccc(C(C)C)cc2)sc2c(CN(C)C)c(O)ccc12`, the growth was -20% (active).
In the case of `CCOc1ccc(NC(=O)CSc2oc(-c3ccccc3)nc2S(=O)(=O)c2ccc(F)cc2)cc1`, the growth is 73%.
Under `CS(=O)(=O)C1=CN(CCO)C(=O)N2CCCN=C12` stands 119%; under `Cn1c(O)c(C=NCCN=Cc2c(O)n(C)c(=O)n(C)c2=O)c(=O)n(C)c1=O`, 80.6%.
On to `COC(=O)c1cc(-c2ccc(S(C)(=O)=O)cc2)[nH]c1N/N=C/c1c(Cl)cccc1Cl`, for which the growth was -5.71% (active).
